AmpC detergent: qHTS Inhibitors of AmpC Beta-Lactamase (assay with detergent). P00811. AmpC hydrolysis of nitrocefin, absorbance 480 nm, 0.01% Triton. Potency, µM (highest dose often 114 µM), without a hit: top-dose activity change, negative = inhibition, usual class: inhibitors. 370,000 compounds, 0.041% hits. AID 485294, 2010;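 note: potency is the fitted concentration of half-maximal effect; 0% = no-compound wells and -100% = no-enzyme wells; nearly all actives have a fitted effect of over 25% in size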
Target sequence (P00811 whole entry, looked up): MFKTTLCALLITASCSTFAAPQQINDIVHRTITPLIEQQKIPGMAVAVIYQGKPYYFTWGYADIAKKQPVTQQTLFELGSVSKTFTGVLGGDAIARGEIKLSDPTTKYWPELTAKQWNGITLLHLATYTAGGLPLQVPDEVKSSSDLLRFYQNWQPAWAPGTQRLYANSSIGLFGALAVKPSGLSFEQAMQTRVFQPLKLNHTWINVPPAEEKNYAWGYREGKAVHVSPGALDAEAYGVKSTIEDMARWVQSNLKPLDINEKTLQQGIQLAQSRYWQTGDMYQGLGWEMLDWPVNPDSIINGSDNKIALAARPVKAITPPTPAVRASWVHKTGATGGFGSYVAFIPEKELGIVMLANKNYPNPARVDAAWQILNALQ
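AmpC (5.3 nM in the dispensed reagent) in 20 mM phosphate pH 7.0 with 0.01% (detergent screen) or 0.0001% Triton X-100 was preincubated with compounds for 15 min at room temperature. Nitrocefin was then added from an 800 uM solution, and hydrolysis was followed at 480 nm.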
SARS PLpro yeast-1: qHTS of Yeast-based Assay for SARS-CoV PLP; S. cerevisiae expressing SARS-CoV PLpro, growth rescue; Potency, µM (doses to about 32.9 µM), for inactives: top-dose activity, positive = growth rescue, usual class: activators; 330,000 compounds, 0.19% hits; calls by dose curve; note: potency is the fitted concentration of half-maximal effect; 0% is about no effect; nearly all actives have a fitted effect of over 55% in size
AmpC inh no detg: qHTS Inhibitors of AmpC Beta-Lactamase (assay without detergent) | AmpC nitrocefin hydrolysis, absorbance 480 nm, 0.0001% Triton | P00811 | AID 485341, 2010 | Potency, µM (titrated, usually from 57.1 µM), for the others: at the top dose activity change, negative = inhibition, hits mostly inhibitors | 330,000 compounds, 0.52% hits;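 note: potency is the fitted concentration of half-maximal effect; plate controls were no compound for no effect and no enzyme for full effect; nearly all actives have a fitted effect of over 20% in size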
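AmpC (5.3 nM in the dispensed reagent) in 20 mM phosphate pH 7.0 with 0.01% (detergent screen) or 0.0001% Triton X-100 was preincubated with compounds for 15 min at room temperature. Nitrocefin was then added from an 800 uM solution, and hydrolysis was followed at 480 nm.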
NS1 inh: qHTS Assay for Inhibitors of Influenza NS1 Protein Function; AID 2326, 2010; Potency, µM (series often up to 46.1 µM), for the others: at the top dose activity, positive = more growth; 270,000 compounds, 0.4% hits; calls by dose curve; note: potency is the fitted concentration of half-maximal effect; actives are rising curves; nearly all actives have a fitted effect of over 50% in size
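Growth recovery, yeast-based: influenza A NS1 expressed in S. cerevisiae causes slow growth, and suppressors are detected by OD600. The parent strain without NS1 is used as positive control.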
AMA1-RON2 inh: qHTS for Inhibitors of AMA1-RON; Towards Development of Antimalarial Drug Lead: Primary Screen. Plasmodium falciparum AMA1 (3D7) - RON2 peptide interaction. AlphaScreen AMA1-biotinylated RON2 peptide binding. Potency, µM (doses to about 58.2 µM), for inactives: at the top dose activity change, negative = inhibition, most hits filed as inhibitors. 360,000 compounds, 0.2% hits. AID 720542, 2013;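 note: potency is the fitted concentration of half-maximal effect; 0% = vehicle wells and -100% = peptide control; nearly all actives have a fitted effect of over 45% in size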
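AMA1 (3D7) with his tag at 25 nM final met compounds first, then biotinylated RON2 peptide at 25 nM; detection used donor plus acceptor beads, 10 µg/mL apiece, read by AlphaScreen after 30 min at room temperature.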
SARS PLpro yeast-2: qHTS of Yeast-based Assay for SARS-CoV PLP: Hit Validation | shares compounds with SARS PLpro yeast-1 | yeast expressing SARS-CoV PLpro, growth phenotype rescue | calls only | 1,000 compounds, 19% hits | AID 652038, 2013; call rule not given here
* = called active by the depositor; i = inactive; ? = inconclusive; nt = no result shown; + = active, no number; [ ] = another dose, or the depositor's remark. Most compounds without a hit are left out; they make up all but 0.99% or so of the library. Unless noted, calls come from the whole dose curve; as a rule, active = well fitted curve in the direction sought with a large enough effect; inconclusive = small, poorly fitted or top-dose-only effect, or another doubt; inactive = no such curve, though single readings can be large; an effect the other way counts as inactive or inconclusive.

SMILES | AmpC detergent | SARS PLpro yeast-1 | AmpC inh no detg | NS1 inh | AMA1-RON2 inh | SARS PLpro yeast-2
C/C(=N\NC(=S)NC1CCCCC1)c1ccc(C#N)cc1 | -14.0% | 15.8µM* | -22.7% | 11.1% | 50.8% | +
O=C1c2ccccc2NC(c2cn[nH]c2-c2ccc(Cl)cc2)N1O (stereo not given) | -8.8% | 7.94µM* | -52.8% | 19.4% | -6.9%[2.32 µM] | ?
COc1ccc(C2C=C(C34CC5CC(CC(C5)C3)C4)NC(=S)N2)cc1OC (stereo not given) | -14.2% | 14.1µM* | -33.9% | 18.6% | 14.7% | +
CCOC(=O)c1nc(Nc2ccc(C(=O)OCC(C)C)cc2)c2ccccc2n1 | -10.3% | nt | nt | nt | nt | nt
COc1ccc(S(=O)(=O)N(CC(=O)Nc2cccc(C)c2)c2ccc(C)cc2)cc1OC | 4.1% | nt | nt | nt | nt | nt
CCc1nc(Cl)c(C#N)c2c1CCCC2 | -4.9% | 3.98µM* | -18.9% | 1.1% | -19.4% | i
O=C(CSc1nnnn1-c1ccccc1)Nc1ncc(Cc2ccccc2Cl)s1 | 5.2% | 21.4% | -15.8% | 6.2% | 7.9% | nt
O=S(=O)(c1cccc(C(F)(F)F)c1)n1c(/C=C/c2ccccc2)nc2ccccc21 | -3.8% | nt | nt | nt | nt | nt
Cc1ccc(NC(=O)C2COc3ccccc3O2)cc1 (stereo not given) | -5.7% | -3.7% | -14.6% | -24.0% | -4.4% | nt
COc1cccc(C(=O)Oc2c(CN3CCOCC3)cc(Cl)c3cccnc23)c1 | -4.9% | ? | 38.6% | -10.7% | -74.0% | i
COc1ccccc1N(CC(=O)N/N=C/c1c(O)ccc2ccccc12)S(C)(=O)=O | -2.3% | 11.2µM* | -28.7% | 26.4% | 70.4% | +
COc1ccc(C(=O)Nc2nnc(SCc3cc(=O)c4cc(C)ccc4[nH]3)s2)cc1OC | 25.8% | nt | nt | nt | nt | nt
O=C1c2ccccc2NC(c2cn[nH]c2-c2ccccc2)N1O (stereo not given) | ? | ? | -11.0% | 18.2% | 56.4% | i
C=CCc1cc(OC)ccc1OCCCCn1cncn1 | ? | ? | -0.8% | -28.6% | ? | nt
c1ccc(C(c2cccc3c2ccc2ccccc23)[C@H](c2ccccc2)c2cccc3c2ccc2ccccc23)cc1 (stereo not given in full) | nt | nt | nt | 7.8% | nt | nt
CCOc1ccccc1CNC(=O)CCNC(=O)Cn1ccc2ccccc2c1=O | -0.7% | ? | -1.6% | 2.8% | 10.6% | i
Nc1nc(N)c2cc([N+](=O)[O-])ccc2n1 | nt | nt | nt | nt | 23.3% | nt
Cc1ccc(C2(C)NC(=O)N(CC(=O)NCc3cccs3)C2=O)cc1 (stereo not given) | 15.2% | ? | 0.7% | 21.3% | -1.1% | i
CC1Cc2ccccc2N1c1nc(C2CC2)nc2c1nnn2Cc1ccccc1 (stereo not given) | -8.6% | ? | -27.6% | -6.5% | 3.7% | +
CCOc1cc(CNCCc2ccccc2)ccc1OCC(=O)NC(C)(C)C | -4.0% | 17.8µM* | 20.7% | 1.5% | -1.7% | i
CCOc1ccc(NC(=O)Cn2nc3c(cc2=O)CC(C)CC3)cc1 (stereo not given) | 0.7% | nt | nt | nt | nt | nt
CCN(C(=O)CSc1nnc(-c2ccccc2)o1)c1c(N)n(Cc2ccccc2)c(=O)[nH]c1=O | 3.5% | ? | 19.3% | nt | -6.7% | i
O=C(CC1SC(N2CCCCC2)=NC1=O)Nc1cccc(C(=O)Nc2ncccc2O)c1 (stereo not given) | ? | ? | -18.7% | nt | 60.8% | i
Cc1cccc(C2=NN(c3ccc(Br)cc3)[C@@H](C(=O)N3CCOC3=O)[C@@H]2c2ccccc2)c1 | nt | 3.55µM* | -49.1% | nt | 71.4% | i
CCCCN(C(=O)CSc1nnc(-c2ccccc2)o1)c1c(N)n(CCC)c(=O)[nH]c1=O | -6.2% | -1.6% | -5.5% | nt | -2.4% | nt
SMILES | AmpC detergent | SARS PLpro yeast-1 | AmpC inh no detg | NS1 inh | AMA1-RON2 inh | SARS PLpro yeast-2
COc1cc(/C=C2\C(=O)NN(c3ccccc3)C2=O)ccc1OCC(N)=O | 0.2% | 11.1% | -26.1% | nt | nt | nt
O=C(CN1CCCc2ccccc21)N/N=C/c1c(O)ccc2ccccc12 | -9.4% | 10µM* | -56.3% | 11.5% | 2.0% | i
CCOc1ccccc1CNC(=O)c1c(C)oc2ncnc(N3CCOCC3)c12 | 17.3% | nt | nt | nt | nt | nt
CCOC(=O)c1cccc(NC(=O)c2ccc3c(Cl)c4c(nc3c2)CCC4)c1 | 3.6% | nt | nt | nt | nt | nt
C=CCc1ccc(OCCn2cncn2)c(OC)c1 | -5.1% | ? | 3.6% | -14.4% | -8.5% | i
O=C(Oc1ccc(F)cc1)c1nc(SCc2ccc(F)cc2)ncc1Cl | 15.5% | nt | nt | nt | nt | nt
O=S(=O)(NCCc1cn2ccsc2n1)c1ccc(Cl)cc1 | 1.7% | nt | nt | nt | nt | nt
Cc1ccc(S(=O)(=O)NC(C(=O)Oc2cc3oc(=O)cc(C)c3cc2Cl)C(C)C)cc1 (stereo not given) | -1.4% | 22.4µM* | -26.0% | 2.4% | 5.6% | ?
Cc1ccc(CNC(=O)CN2C(=O)C3CCCCN3c3ccc(C(=O)N4CCCC4)cc32)cc1 (stereo not given) | 1.6% | nt | nt | nt | nt | nt
CCNC(=O)CN(c1ccccc1)S(=O)(=O)c1ccc(Cl)cc1 | -10.9% | ? | -6.8% | 6.1% | -6.7% | ?
O=C(O)c1ccc(N=NN2CCCCCC2)cc1 | ? | 12.6µM* | -16.4% | 15.9% | 0.6% | i
COc1ccc(CCNC(=O)C(=O)NCC2OCCN2S(=O)(=O)c2ccc(OC)c(OC)c2)cc1OC (stereo not given) | -6.2% | 3.7% | 54.9% | -11.8% | -3.9% | nt
Cc1cc(C)c2c(=O)cc(C(=O)Nc3sc4c(c3C(=O)NCC3CCCO3)CCCC4)oc2c1 (stereo not given) | 1.5% | nt | nt | nt | nt | nt
CCOc1ccc(CNC(=O)C2CCN(S(=O)(=O)c3ccc4c(c3)CCCC(=O)N4)CC2)cc1 | -11.1% | ? | 44.2% | 2.7% | 4.8% | +
COc1ccc(CCNC(=O)C(=O)NCC2OCCN2S(=O)(=O)c2ccccc2)cc1OC (stereo not given) | -6.4% | 11.2µM* | -1.6% | 5.1% | -1.5% | i
O=C(c1cccs1)N1CCCc2cc(NS(=O)(=O)c3cc(F)ccc3F)ccc21 | -0.2% | nt | nt | nt | nt | nt
CCN(CC)S(=O)(=O)c1ccc(NC(=S)NC(=O)CC(C)C)cc1 | -4.1% | nt | -35.0% | ? | -2.8% | i
CCc1ccccc1NC(=O)CN1CCN(C(=O)c2ccc(OCc3cn4ccccc4n3)cc2)CC1 | -19.8% | ? | 139.8% | nt | -2.5% | i
COc1ccc(C2=NN(C(=O)CSc3ncccn3)C(c3ccc(OC)cc3)C2)cc1 (stereo not given) | -2.0% | -3.9% | 72.5% | 1.1% | -15.2% | nt
CCNC(=O)CN(c1ccc(Cl)cc1)S(=O)(=O)c1ccccc1 | 0.7% | -19.0% | -10.7% | -11.0% | -11.2% | nt
Cc1ccccc1CNC(=O)CCCC(=O)n1nc(C)c2ccccc21 | -3.9% | -8.1% | 20.4% | -29.2% | -2.8% | nt
COc1cc(C(=O)N=c2sc3c(C)ccc(OC)c3n2C)cc(OC)c1OC | -6.1% | -3.9% | -6.7% | 1.9% | -9.0% | nt
O=C(Nc1cccc(-c2nn[nH]n2)c1)c1csc2c1CCCC2 | 1.2% | ? | -39.1% | 16.0% | -7.0% | i

High-throughput results deposited in PubChem by National Center for Advancing Translational Sciences (NCATS).
